# Measured values: PubChem BioAssay (NCI)
# About 79,000 compounds went through this panel and 15% of them were active in at least one assay; those are over-represented in the sample as a whole. Unmarked numbers belong to inactive results. Active and inactive are the calls of the source. Cut-off read from the data, not from the text of the source: active = growth inhibition above about 70%; inactive = the rest.
# How the values were obtained:
# [1] = NCI Yeast Anticancer Drug Screen. Data for the mec2-1 strain (AID 157); conditions: S. cerevisiae mec2-1 strain, stronger effect = higher value
# Procedure, shortened: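 Readout is yeast growth inhibition, normalised to vehicle-treated controls, in the mec2-1 strain exposed to compound.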
# [2] = NCI Yeast Anticancer Drug Screen. Data for the rad14 strain (AID 159);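 note: 0% = growth of vehicle-treated control cultures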; conditions: S. cerevisiae rad14 strain growth inhibition, stronger effect = higher value
# Procedure, shortened: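 DNA repair-defective yeast, compound-exposed; % growth inhibition derived by comparison with vehicle-treated controls.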
# [3] = NCI Yeast Anticancer Drug Screen. Data for the sgs1 mgt1 strain (AID 161);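 note: 0% = growth of cultures given vehicle only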; conditions: S. cerevisiae sgs1 mgt1 strain, stronger effect = higher value
# Procedure, shortened: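 Yeast cells carrying a defined DNA-repair defect were exposed to test compounds. Growth inhibition was measured relative to vehicle-treated controls.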
# [4] = NCI Yeast Anticancer Drug Screen. Data for the CLN2oe strain (AID 163);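 note: 0% = growth of vehicle-only control cultures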; conditions: S. cerevisiae CLN2oe strain, stronger effect = higher value
# Procedure, shortened: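 Values reflect how much compound exposure reduced yeast growth, referenced to vehicle-exposed cells. Assay organism is a strain with a defined genetic change affecting cell-cycle control.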
# [5] = NCI Yeast Anticancer Drug Screen. Data for the cln2 rad14 strain (AID 165);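 note: 0% = growth equal to vehicle treated cultures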; conditions: S. cerevisiae cln2 rad14 strain, stronger effect = higher value
# Procedure, shortened: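 Relative to vehicle controls, growth inhibition of compound-treated cln2 rad14 yeast was recorded.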
# [6] = NCI Yeast Anticancer Drug Screen. Data for the bub3 strain (AID 167); conditions: S. cerevisiae bub3 mutant strain, stronger effect = higher value
# Procedure, shortened: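 In this screen, a yeast mutant lacking normal mitotic checkpoint function is challenged with compound. Relative growth versus vehicle gives the inhibition value.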
# [7] = NCI Yeast Anticancer Drug Screen. Data for the wt2 strain (AID 169);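 note: 0% = growth of vehicle-treated yeast cultures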; conditions: S. cerevisiae wt2 strain growth inhibition, stronger effect = higher value
# Procedure, shortened: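 Values express reduction in yeast growth under compound treatment, referenced to vehicle-treated cells.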
# [8] = NCI Yeast Anticancer Drug Screen. Data for the mlh1 strain (AID 171);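 note: 0% = growth of vehicle-treated control cultures of the same strain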; conditions: S. cerevisiae mlh1 strain growth inhibition, stronger effect = higher value
# Procedure, shortened: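 Steps: expose the defined-mutant yeast strain to compound; expose a parallel culture to vehicle; measure growth; express compound effect as inhibition relative to the vehicle culture.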
# [9] = NCI Yeast Anticancer Drug Screen. Data for the sgs1 strain (AID 173);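 note: 0% = growth of vehicle-only control cultures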; conditions: S. cerevisiae sgs1 mutant, stronger effect = higher value
# Procedure, shortened: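 Treat defined-mutant yeast with compound; measure growth; calculate inhibition relative to vehicle-treated cells.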
# [10] = NCI Yeast Anticancer Drug Screen. Data for the mlh1 rad18 strain (AID 175); conditions: S. cerevisiae mlh1 rad18 strain growth inhibition, stronger effect = higher value
# Procedure, shortened: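 Test agents were incubated with a yeast strain of defined genotype (DNA damage repair defect). Inhibition of growth was derived by comparison with vehicle-exposed cultures.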
# [11] = NCI Yeast Anticancer Drug Screen. Data for the rad18 strain (AID 177); conditions: S. cerevisiae rad18 mutant growth inhibition, stronger effect = higher value
# Procedure, shortened: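 A genetically defined yeast mutant impaired in DNA damage repair was treated with test compounds, then its growth was measured against cultures receiving vehicle alone.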
# [12] = NCI Yeast Anticancer Drug Screen. Data for the rad52 strain (AID 147);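 note: 0% = growth of vehicle-treated control cultures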; conditions: S. cerevisiae rad52 mutant growth inhibition, stronger effect = higher value
# Procedure, shortened: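 Screen used a yeast mutant impaired in DNA repair. After compound exposure, growth was measured. Values reflect inhibition compared with vehicle-treated cells.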
# [13] = NCI Yeast Anticancer Drug Screen. Data for the wt1 strain (AID 149);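 note: 0% = growth of vehicle-treated wt1 cultures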; conditions: S. cerevisiae wt1 strain (SPY 50644) growth inhibition, stronger effect = higher value
# Procedure, shortened: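 wt1 strain grown with compound or vehicle; inhibition taken from the growth difference.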
# [14] = NCI Yeast Anticancer Drug Screen. Data for the rad50EPP+ strain (AID 151);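 note: 0% = growth of vehicle-treated control cultures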; conditions: S. cerevisiae rad50 mutant strain, stronger effect = higher value
# Procedure, shortened: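 Exposing the rad50EPP+ strain to each compound, growth was compared with vehicle-only cultures to give inhibition.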
# [15] = NCI Yeast Anticancer Drug Screen. Data for the mgt1 strain (AID 153); conditions: S. cerevisiae mgt1 mutant growth inhibition, stronger effect = higher value
# Procedure, shortened: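 Genetically defined yeast (mgt1) treated with compound; inhibition of growth expressed against vehicle-treated controls.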
# [16] = NCI Yeast Anticancer Drug Screen. Data for the rad50 strain (AID 155);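 note: 0% = growth of vehicle-only cultures of the same strain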; conditions: S. cerevisiae rad50 strain growth inhibition, stronger effect = higher value
# Procedure, shortened: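 DNA repair mutant yeast, compound exposure, growth read-out; inhibition is taken relative to vehicle.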
# [17] = at 5.0 µM (retest, dose inferred, filed as 0.5)
# [18] = at 50.0 µM (retest, dose inferred, filed as 5.0)
smiles,measurement,setting,value
COc1ccc2sc3cccc(NCCN(C)C)c3c(=O)c2c1,growth inhibition,[1]; [17],-3%
same,growth inhibition,[1]; at 11.0 µM,6%
same,growth inhibition,[1]; at 33.0 µM,9%
same,growth inhibition,[1]; [18],3%
same,growth inhibition,[1]; at 50.0 µM,-4.1%
same,growth inhibition,[1]; at 100.0 µM,12%
same,growth inhibition,[2]; at 1.2 µM,-1%
same,growth inhibition,[2]; at 3.7 µM,-1%
same,growth inhibition,[2]; at 11.0 µM,-1%
same,growth inhibition,[2]; at 33.0 µM,9%
same,growth inhibition,[2]; at 100.0 µM,33%
same,growth inhibition,[3]; [17],-9%
same,growth inhibition,[3]; [18],38%
same,growth inhibition,[3]; at 50.0 µM,54.6%
same,growth inhibition,[4]; at 1.2 µM,-3%
same,growth inhibition,[4]; at 3.7 µM,-10%
same,growth inhibition,[4]; at 11.0 µM,-4%
same,growth inhibition,[4]; at 33.0 µM,-4%
same,growth inhibition,[4]; at 100.0 µM,17%
same,growth inhibition,[5]; [17],3%
same,growth inhibition,[5]; [18],6%
same,growth inhibition,[5]; at 50.0 µM,31.6%
same,growth inhibition,[6]; at 1.2 µM,-4%
same,growth inhibition,[6]; at 3.7 µM,-3%
same,growth inhibition,[6]; [17],9%
same,growth inhibition,[6]; at 11.0 µM,-3%
same,growth inhibition,[6]; at 33.0 µM,-1%
same,growth inhibition,[6]; [18],5%
same,growth inhibition,[6]; at 50.0 µM,-4.65%
same,growth inhibition,[6]; at 100.0 µM,1%
same,growth inhibition,[7]; at 1.2 µM,0%
same,growth inhibition,[7]; at 3.7 µM,-2%
same,growth inhibition,[7]; at 11.0 µM,0%
same,growth inhibition,[7]; at 33.0 µM,-1%
same,growth inhibition,[7]; at 100.0 µM,8%
same,growth inhibition,[8]; at 1.2 µM,-1%
same,growth inhibition,[8]; at 3.7 µM,2%
same,growth inhibition,[8]; at 11.0 µM,3%
same,growth inhibition,[8]; at 33.0 µM,4%
same,growth inhibition,[8]; at 100.0 µM,18%
same,growth inhibition,[9]; at 1.2 µM,2%
same,growth inhibition,[9]; at 3.7 µM,1%
same,growth inhibition,[9]; at 11.0 µM,3%
same,growth inhibition,[9]; at 33.0 µM,2%
same,growth inhibition,[9]; at 100.0 µM,16%
same,growth inhibition,[10]; [17],-1%
same,growth inhibition,[10]; [18],-9%
same,growth inhibition,[10]; at 50.0 µM,67.3%
same,growth inhibition,[11]; at 1.2 µM,0%
same,growth inhibition,[11]; at 3.7 µM,0%
same,growth inhibition,[11]; at 11.0 µM,2%
same,growth inhibition,[11]; at 33.0 µM,9%
same,growth inhibition,[11]; at 100.0 µM,27%
COc1cc(C(=O)/C=C/c2ccccc2O)ccc1O,growth inhibition,[12]; at 1.2 µM,-11%
same,growth inhibition,[12]; at 3.7 µM,55%
same,growth inhibition,[12]; at 11.0 µM,98% (active)
same,growth inhibition,[12]; at 33.0 µM,98% (active)
same,growth inhibition,[12]; at 100.0 µM,98% (active)
same,growth inhibition,[13]; at 1.2 µM,-11%
same,growth inhibition,[13]; at 3.7 µM,73% (active)
same,growth inhibition,[13]; at 11.0 µM,98% (active)
same,growth inhibition,[13]; at 33.0 µM,99% (active)
same,growth inhibition,[13]; at 100.0 µM,98% (active)
same,growth inhibition,[14]; at 1.2 µM,11%
same,growth inhibition,[14]; at 3.7 µM,89% (active)
same,growth inhibition,[14]; at 11.0 µM,99% (active)
same,growth inhibition,[14]; at 33.0 µM,99% (active)
same,growth inhibition,[14]; at 100.0 µM,98% (active)
same,growth inhibition,[15]; at 1.2 µM,9%
same,growth inhibition,[15]; at 3.7 µM,84% (active)
same,growth inhibition,[15]; at 11.0 µM,98% (active)
same,growth inhibition,[15]; at 33.0 µM,99% (active)
same,growth inhibition,[15]; at 100.0 µM,98% (active)
same,growth inhibition,[16]; at 1.2 µM,10%
same,growth inhibition,[16]; at 3.7 µM,32%
same,growth inhibition,[16]; [17],33%
same,growth inhibition,[16]; at 11.0 µM,98% (active)
same,growth inhibition,[16]; at 33.0 µM,98% (active)
same,growth inhibition,[16]; [18],98% (active)
same,growth inhibition,[16]; at 50.0 µM,93.2% (active)
same,growth inhibition,[16]; at 100.0 µM,98% (active)
same,growth inhibition,[1]; at 1.2 µM,-7%
same,growth inhibition,[1]; at 3.7 µM,78% (active)
same,growth inhibition,[1]; [17],80% (active)
same,growth inhibition,[1]; at 11.0 µM,99% (active)
same,growth inhibition,[1]; at 33.0 µM,98% (active)
same,growth inhibition,[1]; [18],99% (active)
same,growth inhibition,[1]; at 50.0 µM,94.4% (active)
same,growth inhibition,[1]; at 100.0 µM,98% (active)
same,growth inhibition,[2]; at 1.2 µM,-6%
same,growth inhibition,[2]; at 3.7 µM,62%
same,growth inhibition,[2]; at 11.0 µM,99% (active)
same,growth inhibition,[2]; at 33.0 µM,98% (active)
same,growth inhibition,[2]; at 100.0 µM,98% (active)
same,growth inhibition,[3]; [17],-4%
same,growth inhibition,[3]; [18],98% (active)
same,growth inhibition,[3]; at 50.0 µM,94.4% (active)
same,growth inhibition,[4]; at 1.2 µM,19%
same,growth inhibition,[4]; at 3.7 µM,42%
same,growth inhibition,[4]; at 11.0 µM,99% (active)
same,growth inhibition,[4]; at 33.0 µM,99% (active)
same,growth inhibition,[4]; at 100.0 µM,98% (active)
same,growth inhibition,[5]; [17],42%
same,growth inhibition,[5]; [18],98% (active)
same,growth inhibition,[5]; at 50.0 µM,92.8% (active)
same,growth inhibition,[6]; at 1.2 µM,-20%
same,growth inhibition,[6]; at 3.7 µM,53%
same,growth inhibition,[6]; [17],76% (active)
same,growth inhibition,[6]; at 11.0 µM,99% (active)
same,growth inhibition,[6]; at 33.0 µM,99% (active)
same,growth inhibition,[6]; [18],97% (active)
same,growth inhibition,[6]; at 50.0 µM,94.2% (active)
same,growth inhibition,[6]; at 100.0 µM,98% (active)
same,growth inhibition,[7]; at 1.2 µM,-24%
same,growth inhibition,[7]; at 3.7 µM,50%
same,growth inhibition,[7]; at 11.0 µM,99% (active)
same,growth inhibition,[7]; at 33.0 µM,99% (active)
same,growth inhibition,[7]; at 100.0 µM,98% (active)
same,growth inhibition,[8]; at 1.2 µM,1%
same,growth inhibition,[8]; at 3.7 µM,62%
same,growth inhibition,[8]; at 11.0 µM,99% (active)
same,growth inhibition,[8]; at 33.0 µM,99% (active)
same,growth inhibition,[8]; at 100.0 µM,98% (active)
same,growth inhibition,[9]; at 1.2 µM,8%
same,growth inhibition,[9]; at 3.7 µM,26%
same,growth inhibition,[9]; at 11.0 µM,99% (active)
same,growth inhibition,[9]; at 33.0 µM,99% (active)
same,growth inhibition,[9]; at 100.0 µM,99% (active)
same,growth inhibition,[10]; [17],79% (active)
same,growth inhibition,[10]; [18],98% (active)
same,growth inhibition,[10]; at 50.0 µM,91.8% (active)
same,growth inhibition,[11]; at 1.2 µM,1%
same,growth inhibition,[11]; at 3.7 µM,47%
same,growth inhibition,[11]; at 11.0 µM,98% (active)
same,growth inhibition,[11]; at 33.0 µM,98% (active)
same,growth inhibition,[11]; at 100.0 µM,98% (active)
